This note sets out measurements from the supplement of paper PMC10849652.

The full data set covers some 8,800 targets. This sample favours those with a hit. About 0.5% of all pairs of compound and target were hits. Unmarked numbers belong to inactive results.

Sequence of UniProt Q8N163 (Q8N163 whole entry, looked up): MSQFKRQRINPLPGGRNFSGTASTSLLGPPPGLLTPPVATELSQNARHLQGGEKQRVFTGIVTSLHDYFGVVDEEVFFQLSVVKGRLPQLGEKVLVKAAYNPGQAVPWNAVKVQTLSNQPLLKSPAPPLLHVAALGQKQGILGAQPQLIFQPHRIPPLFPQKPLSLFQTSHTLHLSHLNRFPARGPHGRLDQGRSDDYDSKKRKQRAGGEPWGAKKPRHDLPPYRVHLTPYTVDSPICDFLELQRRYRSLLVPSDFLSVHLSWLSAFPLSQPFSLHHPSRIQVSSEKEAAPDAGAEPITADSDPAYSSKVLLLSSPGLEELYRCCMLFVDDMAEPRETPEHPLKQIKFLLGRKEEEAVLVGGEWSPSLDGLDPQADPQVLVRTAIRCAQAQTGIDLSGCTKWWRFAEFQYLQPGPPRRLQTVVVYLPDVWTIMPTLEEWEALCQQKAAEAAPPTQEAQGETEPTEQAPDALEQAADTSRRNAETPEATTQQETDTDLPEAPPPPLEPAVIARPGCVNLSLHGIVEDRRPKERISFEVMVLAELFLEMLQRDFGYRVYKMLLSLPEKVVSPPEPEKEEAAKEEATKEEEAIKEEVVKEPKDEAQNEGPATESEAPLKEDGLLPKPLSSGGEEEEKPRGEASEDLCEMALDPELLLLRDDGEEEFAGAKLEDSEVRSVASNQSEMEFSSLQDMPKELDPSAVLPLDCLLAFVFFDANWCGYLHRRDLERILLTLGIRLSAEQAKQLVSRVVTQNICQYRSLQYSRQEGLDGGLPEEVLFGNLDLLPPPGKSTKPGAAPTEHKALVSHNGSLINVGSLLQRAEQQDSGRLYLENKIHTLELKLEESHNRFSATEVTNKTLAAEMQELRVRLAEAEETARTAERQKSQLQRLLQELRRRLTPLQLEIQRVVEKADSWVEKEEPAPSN
Sequence of UniProt Q8N5S9 (Q8N5S9 whole entry, looked up): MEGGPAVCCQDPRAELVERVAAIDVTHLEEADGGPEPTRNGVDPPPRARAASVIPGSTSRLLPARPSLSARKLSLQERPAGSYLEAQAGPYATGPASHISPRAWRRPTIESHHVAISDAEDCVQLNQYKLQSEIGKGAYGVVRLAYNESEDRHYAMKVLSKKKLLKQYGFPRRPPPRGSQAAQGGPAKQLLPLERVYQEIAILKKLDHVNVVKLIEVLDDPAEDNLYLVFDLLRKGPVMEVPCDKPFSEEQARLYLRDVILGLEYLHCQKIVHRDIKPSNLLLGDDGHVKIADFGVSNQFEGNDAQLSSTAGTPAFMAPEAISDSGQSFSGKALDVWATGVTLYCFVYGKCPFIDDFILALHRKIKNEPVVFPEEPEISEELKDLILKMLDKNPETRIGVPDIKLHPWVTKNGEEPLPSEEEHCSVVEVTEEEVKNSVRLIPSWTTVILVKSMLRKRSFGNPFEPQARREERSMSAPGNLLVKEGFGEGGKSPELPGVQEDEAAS
Sequence of UniProt Q14692 (Q14692 whole entry, looked up): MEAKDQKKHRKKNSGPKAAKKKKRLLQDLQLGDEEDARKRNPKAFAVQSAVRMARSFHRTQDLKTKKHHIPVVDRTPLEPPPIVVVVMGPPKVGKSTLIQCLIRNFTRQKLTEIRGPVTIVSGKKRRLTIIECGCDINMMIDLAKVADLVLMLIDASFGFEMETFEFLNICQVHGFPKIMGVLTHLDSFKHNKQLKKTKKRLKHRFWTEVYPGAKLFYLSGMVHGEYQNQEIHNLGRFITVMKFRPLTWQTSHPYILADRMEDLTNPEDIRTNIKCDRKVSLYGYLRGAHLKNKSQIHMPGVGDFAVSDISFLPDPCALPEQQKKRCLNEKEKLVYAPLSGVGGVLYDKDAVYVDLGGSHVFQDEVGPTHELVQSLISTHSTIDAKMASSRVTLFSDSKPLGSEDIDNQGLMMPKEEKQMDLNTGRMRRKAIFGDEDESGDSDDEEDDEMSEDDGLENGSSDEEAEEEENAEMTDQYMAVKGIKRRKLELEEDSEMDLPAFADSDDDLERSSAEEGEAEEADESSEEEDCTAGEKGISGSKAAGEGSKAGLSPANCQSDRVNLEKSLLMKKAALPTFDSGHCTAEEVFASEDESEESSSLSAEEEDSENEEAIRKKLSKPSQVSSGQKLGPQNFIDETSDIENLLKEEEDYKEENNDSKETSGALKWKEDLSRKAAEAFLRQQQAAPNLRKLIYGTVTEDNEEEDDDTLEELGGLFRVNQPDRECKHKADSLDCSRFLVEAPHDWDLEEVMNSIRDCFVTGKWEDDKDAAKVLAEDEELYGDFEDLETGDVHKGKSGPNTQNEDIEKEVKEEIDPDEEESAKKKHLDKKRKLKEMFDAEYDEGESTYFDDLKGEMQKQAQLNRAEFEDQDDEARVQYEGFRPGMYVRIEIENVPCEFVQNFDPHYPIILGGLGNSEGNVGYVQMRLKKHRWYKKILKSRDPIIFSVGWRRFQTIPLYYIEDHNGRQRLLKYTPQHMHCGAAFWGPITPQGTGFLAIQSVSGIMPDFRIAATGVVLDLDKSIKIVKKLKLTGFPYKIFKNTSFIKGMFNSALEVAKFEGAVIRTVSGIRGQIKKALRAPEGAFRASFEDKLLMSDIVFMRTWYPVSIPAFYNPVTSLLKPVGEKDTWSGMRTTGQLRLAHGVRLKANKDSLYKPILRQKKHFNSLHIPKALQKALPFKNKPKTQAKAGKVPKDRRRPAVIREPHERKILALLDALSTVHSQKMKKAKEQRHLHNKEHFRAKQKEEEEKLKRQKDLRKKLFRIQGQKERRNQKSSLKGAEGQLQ
Sequence of UniProt P20248 (P20248 whole entry, looked up): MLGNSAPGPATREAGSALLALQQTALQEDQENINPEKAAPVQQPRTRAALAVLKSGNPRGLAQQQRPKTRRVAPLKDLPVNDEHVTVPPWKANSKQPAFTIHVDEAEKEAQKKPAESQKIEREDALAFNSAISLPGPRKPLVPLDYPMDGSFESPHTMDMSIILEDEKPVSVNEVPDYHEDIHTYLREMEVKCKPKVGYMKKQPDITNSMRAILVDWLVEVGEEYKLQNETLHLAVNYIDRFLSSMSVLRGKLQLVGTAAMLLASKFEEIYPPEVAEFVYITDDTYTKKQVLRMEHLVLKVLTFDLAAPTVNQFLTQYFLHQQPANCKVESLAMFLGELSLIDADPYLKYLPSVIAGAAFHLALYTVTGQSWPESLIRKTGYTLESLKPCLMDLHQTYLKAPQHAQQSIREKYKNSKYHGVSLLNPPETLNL
Sequence of UniProt Q92879 (Q92879 whole entry, looked up): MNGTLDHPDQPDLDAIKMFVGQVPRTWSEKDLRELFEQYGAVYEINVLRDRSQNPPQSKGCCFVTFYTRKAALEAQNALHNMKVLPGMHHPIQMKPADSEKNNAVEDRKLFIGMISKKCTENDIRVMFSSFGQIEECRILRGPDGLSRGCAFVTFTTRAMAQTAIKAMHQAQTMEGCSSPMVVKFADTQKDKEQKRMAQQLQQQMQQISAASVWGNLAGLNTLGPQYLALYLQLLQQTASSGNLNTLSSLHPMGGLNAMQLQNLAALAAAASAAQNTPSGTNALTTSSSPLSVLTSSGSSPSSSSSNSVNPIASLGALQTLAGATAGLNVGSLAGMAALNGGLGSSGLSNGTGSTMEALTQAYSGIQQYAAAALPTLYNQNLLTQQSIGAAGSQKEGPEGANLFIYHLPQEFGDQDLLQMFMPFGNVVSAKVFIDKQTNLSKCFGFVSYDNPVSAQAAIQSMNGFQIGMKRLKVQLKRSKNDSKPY
Sequence of UniProt Q7L2Z9 (Q7L2Z9 whole entry, looked up): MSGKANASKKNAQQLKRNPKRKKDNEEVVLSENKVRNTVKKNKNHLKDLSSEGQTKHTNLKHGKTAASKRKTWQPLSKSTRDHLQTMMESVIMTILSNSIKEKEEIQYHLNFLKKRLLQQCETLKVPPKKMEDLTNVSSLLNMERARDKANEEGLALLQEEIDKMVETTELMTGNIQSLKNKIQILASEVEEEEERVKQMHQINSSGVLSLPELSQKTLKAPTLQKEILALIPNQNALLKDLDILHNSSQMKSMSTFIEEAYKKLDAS
Sequence of UniProt P18859 (P18859 whole entry, looked up): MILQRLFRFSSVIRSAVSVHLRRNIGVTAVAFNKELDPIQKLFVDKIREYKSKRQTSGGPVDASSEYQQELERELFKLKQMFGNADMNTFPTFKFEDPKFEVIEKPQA
Sequence of UniProt P50750 (P50750 whole entry, looked up): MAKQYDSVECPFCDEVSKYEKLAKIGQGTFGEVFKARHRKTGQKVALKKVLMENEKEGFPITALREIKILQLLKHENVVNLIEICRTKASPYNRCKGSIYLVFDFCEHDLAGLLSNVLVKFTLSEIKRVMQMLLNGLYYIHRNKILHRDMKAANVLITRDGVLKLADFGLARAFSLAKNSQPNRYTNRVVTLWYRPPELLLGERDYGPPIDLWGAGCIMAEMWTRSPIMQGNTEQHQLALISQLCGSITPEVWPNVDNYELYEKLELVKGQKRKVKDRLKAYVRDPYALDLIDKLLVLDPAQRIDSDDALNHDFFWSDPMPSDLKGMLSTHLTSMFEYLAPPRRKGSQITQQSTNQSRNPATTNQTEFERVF
Sequence of UniProt P08962 (P08962 whole entry, looked up): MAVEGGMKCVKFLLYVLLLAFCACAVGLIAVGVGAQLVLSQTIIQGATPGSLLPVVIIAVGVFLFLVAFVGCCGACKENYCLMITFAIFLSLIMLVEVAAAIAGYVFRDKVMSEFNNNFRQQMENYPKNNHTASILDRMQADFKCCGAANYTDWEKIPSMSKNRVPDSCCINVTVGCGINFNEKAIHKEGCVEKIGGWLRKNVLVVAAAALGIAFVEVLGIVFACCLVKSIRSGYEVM
Sequence of UniProt Q8N4Q1 (Q8N4Q1 whole entry, looked up): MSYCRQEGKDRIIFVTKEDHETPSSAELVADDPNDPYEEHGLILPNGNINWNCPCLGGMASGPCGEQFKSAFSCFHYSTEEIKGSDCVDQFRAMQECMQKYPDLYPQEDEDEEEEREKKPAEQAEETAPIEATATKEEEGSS
Sequence of UniProt Q86WR0 (Q86WR0 whole entry, looked up): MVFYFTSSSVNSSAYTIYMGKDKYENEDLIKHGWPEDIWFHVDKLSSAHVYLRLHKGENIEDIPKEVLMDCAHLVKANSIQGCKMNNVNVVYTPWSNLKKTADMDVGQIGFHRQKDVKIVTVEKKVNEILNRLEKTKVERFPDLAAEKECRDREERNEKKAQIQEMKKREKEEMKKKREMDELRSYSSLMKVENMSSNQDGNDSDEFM

Compound in the first test: CNc1nc(-c2ccc3c(N)n[nH]c3c2)cc(N2C[C@@H](C(=O)NC3CCCCC3)CC[C@H]2C)n1
The test can be described thus: log2 fold change, soluble protein after heating vs DMSO (PISA); higher = thermal stabilisation; K562 lysate, 10 uM; active = over 0.2 and 3.5 SD of the protein, either way, in both replicates (recomputed). In outline: (§1)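 Pellets of K562 cells were dounce-homogenised in PBS pH 7.4 with 1 mM MgCl2, and the crude extract was held at 1 mg/mL protein for a 30 min treatment with 10 μM compound. Aliquots were heated for 3 min over 48°C-58°C and pooled before NP-40 was added to 0.5% at 4°C. The supernatant from 21,000xg for 90 min was quantified by TMTpro 16plex LC-MS/MS with channel sums equalised. Values are reported from duplicates as log-two fold change in thermal stability relative to solvent controls.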
On to BRD4 (UniProt O60885), for which the log2 fold change was 0.036.
In the case of CAMKK1 isoform 2 (UniProt Q8N5S9), the log2 fold change was -0.118.
As for ATG13 isoform 2 (UniProt O75143), the log2 fold change was 0.026.
Same read-out and setting: under ATAD1 (UniProt Q8NBU5) stands 0.006; under BSDC1 (UniProt Q9NW68), -0.025; under ATP5PF isoform 2 (UniProt P18859), -0.022.
With CAD (UniProt P27708), the log2 fold change was -0.008.
Consider CHCHD2 (UniProt Q9Y6H1), for which the log2 fold change is -0.024.
On the same count and under the same terms, under CHCHD4 isoform 2 (UniProt Q8N4Q1) stands 0.045; under CCNC (UniProt P24863), -0.052; under CELF2 isoform 3 (UniProt O95319), -0.02.
Same read-out and setting: under CEP120 (UniProt Q8N960) stands 0.273; under CCDC25 (UniProt Q86WR0), 0.075; under CELF1 isoform 4 (UniProt Q92879), -0.059.
Take BNIP1 (UniProt Q12981): the log2 fold change was -0.014.
Same read-out and setting: for CHD5 (UniProt Q8TDI0) the value was 0.037; for ATP2B4 (UniProt P23634), 0.001.
On the same count and under the same terms, under CANX isoform 2 (UniProt P27824) stands -0.003.
As for BCKDK (UniProt O14874), the log2 fold change is -0.098.
Still for that read-out and setting: under CCAR2 (UniProt Q8N163) stands -0.02; under CDC40 (UniProt O60508), 0.069.
In the case of CDK5RAP2 (UniProt Q96SN8), the log2 fold change is -0.007.
Same read-out and setting: for CD63 (UniProt P08962) the value was -0.101.
As for ATR (UniProt Q13535), the log2 fold change was -0.001.
Same read-out and setting: for CCDC47 (UniProt Q96A33) the value was -0.028.
Take CCNA2 (UniProt P20248): the log2 fold change was -0.017.
Still for that read-out and setting: for CHD4 isoform 2 (UniProt Q14839) the value was 0.017.
On the same count and under the same terms, under CENPQ (UniProt Q7L2Z9) stands 0.055; under BLM (UniProt P54132), 0.001; under ATP6V0A2 (UniProt Q9Y487), 0.001.
For the target BTAF1 (UniProt O14981), the log2 fold change was 0.
Still for that read-out and setting: under CDC42EP4 (UniProt Q9H3Q1) stands 0.113.
Consider BMS1 (UniProt Q14692), for which the log2 fold change is 0.007.
The same measure, in the same setting: for CDK9 isoform 2 (UniProt P50750) the value was 0.016.
Same read-out and setting: for C12orf45 (UniProt Q8N5I9) the value was 0.036; for BCKDHB (UniProt P21953), -0.031.
The same measure, in the same setting: for CDC45 isoform 3 (UniProt O75419) the value was -0.017; for BUD23 isoform 3 (UniProt O43709), -0.052.
In the case of CARD9 (UniProt Q9H257), the log2 fold change is 0.038.

Compound in a further test: COC(=O)N[C@@H](C)CNc1nccc(-c2cn(C(C)C)nc2-c2cc(Cl)cc(NS(C)(=O)=O)c2F)n1 [encorafenib]
Described as above. In outline:
as §1
For BRD4 (UniProt O60885), the log2 fold change was 0.
Still for that read-out and setting: for CAMKK1 isoform 2 (UniProt Q8N5S9) the value was 0.014; for ATG13 isoform 2 (UniProt O75143), 0.054.
As to ATAD1 (UniProt Q8NBU5), the log2 fold change was -0.049.
Same read-out and setting: for BSDC1 (UniProt Q9NW68) the value was 0.112.
Same read-out and setting: for ATP5PF isoform 2 (UniProt P18859) the value was 0.014; for CAD (UniProt P27708), 0.001; for CHCHD2 (UniProt Q9Y6H1), -0.044.
For CHCHD4 isoform 2 (UniProt Q8N4Q1), the log2 fold change was 0.062.
For the target CCNC (UniProt P24863), the log2 fold change was 0.041.
Same read-out and setting: under CELF2 isoform 3 (UniProt O95319) stands 0.108.
Still for that read-out and setting: under CEP120 (UniProt Q8N960) stands 0.065; under CCDC25 (UniProt Q86WR0), 0.008.
For the target CELF1 isoform 4 (UniProt Q92879), the log2 fold change is 0.108.
On the same count and under the same terms, for BNIP1 (UniProt Q12981) the value was 0.095.
Same read-out and setting: for CHD5 (UniProt Q8TDI0) the value was 0.024; for ATP2B4 (UniProt P23634), 0.021.
On to CANX isoform 2 (UniProt P27824), for which the log2 fold change was 0.027.
As for BCKDK (UniProt O14874), the log2 fold change is -0.061.
The same measure, in the same setting: under CCAR2 (UniProt Q8N163) stands 0.014; under CDC40 (UniProt O60508), 0.095.
As to CDK5RAP2 (UniProt Q96SN8), the log2 fold change is 0.045.
Take CD63 (UniProt P08962): the log2 fold change is 0.046.
Still for that read-out and setting: under ATR (UniProt Q13535) stands 0.045.
In the case of CCDC47 (UniProt Q96A33), the log2 fold change is -0.045.
On the same count and under the same terms, under CCNA2 (UniProt P20248) stands 0.005.
On to CHD4 isoform 2 (UniProt Q14839), for which the log2 fold change was 0.013.
Still for that read-out and setting: for CENPQ (UniProt Q7L2Z9) the value was 0.169.
Turning to BLM (UniProt P54132), the log2 fold change was 0.043.
As to ATP6V0A2 (UniProt Q9Y487), the log2 fold change is 0.03.
As to BTAF1 (UniProt O14981), the log2 fold change was 0.021.
Same read-out and setting: under CDC42EP4 (UniProt Q9H3Q1) stands 0.079.
Same read-out and setting: under BMS1 (UniProt Q14692) stands 0.075; under CDK9 isoform 2 (UniProt P50750), -0.008; under C12orf45 (UniProt Q8N5I9), 0.05.
Turning to BCKDHB (UniProt P21953), the log2 fold change was -0.074.
The same measure, in the same setting: under CDC45 isoform 3 (UniProt O75419) stands 0.001; under BUD23 isoform 3 (UniProt O43709), -0.017.
As to CARD9 (UniProt Q9H257), the log2 fold change was -0.06.
